Data on 20 compounds can be found in PubChem BioAssay (EPA / NIEHS).

Read-out in experiment [1]: Vascular endothelial growth factor receptor 2 (Homo sapiens) (UniProt P35968)
The experiment in a line: BSK_4H_VEGFRII: BioMAP Diversity Plus: 4H Assay for Vascular endothelial growth factor receptor 2 (VEGFR2) Biomarker Activity (AID 2283031).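 On AC50: cell-surface VEGFR2 protein level quantified by ELISA.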 The conditions noted are these: primary human endothelial cells (HUVEC); actives raise or lower the signal. A digest of the protocol: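 Measured by ELISA after 24 h of compound treatment: VEGFR2 on primary human umbilical vein endothelial cells, fitted in both directions relative to DMSO. Parallel cultures received SRB staining (560 nm) for overt cytotoxicity.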

Read-out in experiment [2]: Human Leukocyte Antigen - DR isotype (HLADR), HLA-DRA (gene 3122)
The experiment in a line: BSK_BE3C_HLADR: BioMAP Diversity Plus: BE3C Assay for Human Leukocyte Antigen - DR isotype (HLADR) Biomarker Activity (AID 2283032). The conditions noted are these: primary human bronchial epithelial cells; actives raise or lower the signal. The procedure, abridged: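 BioMAP BE3C format: human bronchial epithelium, 24 h compound treatment, ELISA detection of HLA-DR, with bidirectional analysis relative to DMSO.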

Read-out in experiment [3]: Vascular cell adhesion molecule 1 (VCAM1), VCAM1 (gene 7412)
Kind of experiment: BSK_4H_VCAM1: BioMAP Diversity Plus: 4H Assay for Vascular cell adhesion molecule 1 (VCAM1) Biomarker Activity (AID 2283033).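 On outcome: cell-surface VCAM-1 protein measured by ELISA.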 The conditions noted are these: primary human endothelial cells (HUVEC); actives raise or lower the signal. The procedure, abridged: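 In this human endothelial (HUVEC) system, biomarker ELISA was run 24 h after compound addition, and total protein in parallel wells was assessed by SRB at 560 nm; DMSO served as negative control.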

Read-out in experiment [4]: Interferon-gamma inducible Protein 10 (IP10), CXCL10 (gene 3627)
Kind of experiment: BSK_BE3C_IP10: BioMAP Diversity Plus: BE3C Assay for Interferon-gamma inducible Protein 10 (IP10) Biomarker Activity (AID 2283034). The following applies: primary human bronchial epithelial cells; actives raise or lower the signal. A digest of the protocol: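 BE3C cells (human bronchial epithelial, primary); 24 h exposure; ELISA for IP-10; DMSO-referenced bidirectional fit.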

Read-out in experiment [5]: Monokine induced gamma interferon (MIG), CXCL9 (gene 4283)
The experiment in a line: BSK_BE3C_MIG: BioMAP Diversity Plus: BE3C Assay for Monokine induced gamma interferon (MIG) Biomarker Activity (AID 2283035).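 On outcome: MIG protein measured by ELISA in BE3C cultures after 24 h of dosing.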 The following applies: primary human bronchial epithelial cells; actives raise or lower the signal. A digest of the protocol: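 hu bronchial epithelial 1° cells, 24 h cpd; MIG by ELISA; bidirectional fit, DMSO = baseline.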

Read-out in experiment [6]: Transforming growth factor beta 1 (TGFb1), TGFB1 (gene 7040)
The experiment in a line: BSK_BE3C_TGFb1: BioMAP Diversity Plus: BE3C Assay for Transforming growth factor beta 1 (TGFb1) Biomarker Activity (AID 2283036;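 on outcome: TGF-b1 protein level measured by ELISA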). The following applies: primary human bronchial epithelial cells; actives raise or lower the signal. The procedure, abridged: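 TGF-b1 measured via ELISA, 24 h after chemical dosing of human bronchial epithelial cells (BE3C). Overt cytotoxicity assessed in parallel by SRB (0.1%, TCA-fixed, 560 nm); analysis bidirectional relative to DMSO.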

Read-out in experiment [7]: Plasminogen activator inhibitor-1 (PAI1), SERPINE1 (gene 5054)
Kind of experiment: BSK_BE3C_PAI1: BioMAP Diversity Plus: BE3C Assay for Plasminogen activator inhibitor-1 (PAI1) Biomarker Activity (AID 2283037). The conditions noted are these: primary human bronchial epithelial cells; actives raise or lower the signal. The procedure, abridged:
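In this multiplexed primary-cell system, bronchial epithelial cells receive test chemical and are sampled at 24 h. PAI-1 is read by ELISA, with DMSO serving as negative control for bidirectional fitting.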

Read-out in experiment [8]: urokinase plasminogen activator (uPA), PLAU (gene 5328)
Kind of experiment: BSK_BE3C_uPA: BioMAP Diversity Plus: BE3C Assay for urokinase plasminogen activator (uPA) Biomarker Activity (AID 2283038).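 On outcome: uPA protein level quantified by ELISA in cell cultures; uPA read one day after compound addition.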 The conditions noted are these: primary human bronchial epithelial cells; actives raise or lower the signal. The procedure, abridged:
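ELISA for uPA on human primary bronchial epithelial cultures 24 h post-treatment, gain or loss against DMSO. Parallel SRB staining (0.1% after 10% TCA fixation, 560 nm) assessed overt cytotoxicity.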

Read-out in experiment [9]: Urokinase-type plasminogen activator receptor (uPAR), PLAUR (gene 5329)
Kind of experiment: BSK_BE3C_uPAR: BioMAP Diversity Plus: BE3C Assay for Urokinase-type plasminogen activator receptor (uPAR) Biomarker Activity (AID 2283039).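 On outcome: uPAR protein level measured by ELISA on the cells; cells exposed to compound for one day before measurement.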 The conditions noted are these: primary human bronchial epithelial cells; actives raise or lower the signal. A digest of the protocol: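 Chemically treated human bronchial epithelial cells (lung primary) are assayed for uPAR by ELISA after 24 h, with data fitted in both directions using DMSO as negative control.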

Read-out in experiment [10]: Interleukin-6 (IL6), IL6 (gene 3569)
Kind of experiment: BSK_CASM3C_IL6: BioMAP Diversity Plus: CASM3C Assay for Interleukin-6 (IL6) Biomarker Activity for (AID 2283040). The conditions noted are these: primary human coronary artery smooth muscle cells; actives raise or lower the signal.

A structure can be active in one record and inactive in another. Activity calls are given as the source filed them. How the source made its calls: active means hit-call score of the fitted dose curve at least 0.9, where 1 is the maximum; inactive means score below 0.9.

As a reminder, the AC50 is the midpoint of the concentration-response curve, whichever way the signal moves. As to `CCc1cccc(CC)c1N(COC)C(=O)CCl`, the result in experiment [1], in experiment [5], in experiment [6], in experiment [7], in [8] and in experiment [9] was inactive. For the same compound, in experiment [10], the outcome was inactive. The AC50 was 33.4 µM (active) in experiment [2], 15.3 µM (active) in [3] and 31.8 µM (active) in experiment [4].
For the compound `CCC(=NOC/C=C/Cl)C1=C(O)CC(C2CCOCC2)CC1=O` (stereo not drawn), the result in experiment [1], in [2], in experiment [3], in experiment [4], in [5] and in experiment [6] was inactive. For the same compound, the result in [7], in experiment [8], in [9] and in experiment [10] was inactive.
As for `CN1COCN(Cc2cnc(Cl)s2)C1=N[N+](=O)[O-]`, the outcome in [1], in experiment [2], in experiment [3], in [4], in experiment [5] and in experiment [6] was inactive. The outcome in experiment [7], in experiment [8] and in experiment [10] was inactive.
For the compound `Nc1c(Cl)cc([N+](=O)[O-])cc1Cl`, the outcome in experiment [1], in experiment [3], in [4], in experiment [5], in experiment [6] and in [7] was inactive. Further, the outcome in experiment [8] and in experiment [10] was inactive. In experiment [2], the AC50 is 12.6 µM (active).
Turning to `CCOP(=O)(NC(C)C)Oc1ccc(SC)c(C)c1` (stereo not drawn), the result in experiment [1], in experiment [2], in [3], in experiment [4], in experiment [5] and in experiment [6] was inactive. Further, the outcome in [7], in experiment [8] and in experiment [10] was inactive. For the same compound, the AC50 in [9] was 5.54 µM (active).
In the case of `CCOP(=S)(OCC)Oc1ccc2c(C)c(Cl)c(=O)oc2c1`, the result in [1], in [2], in experiment [3], in [4], in experiment [5] and in experiment [6] was inactive. Further, the result in [8] and in experiment [10] was inactive.
Turning to `Cc1cc(C2CC2)nc(Nc2ccccc2)n1`, the outcome in experiment [1], in experiment [3], in experiment [4], in experiment [5], in experiment [6] and in [7] was inactive. Also, the result in experiment [8] and in experiment [10] was inactive. Moreover, the AC50 in [2] was 5.17 µM (active).
For the compound `C=C(C)[C@H]1Cc2c(ccc3c2O[C@@H]2COc4cc(OC)c(OC)cc4[C@@H]2C3=O)O1`, the AC50 in experiment [1] was 3.97 µM (active); in experiment [2], 6.33 µM (active); in [3] it was 8.68 µM (active); in [4], 20 µM (active). The outcome in experiment [5], in [6], in experiment [7], in experiment [8] and in [10] was inactive.
Take `COc1cc(OC)nc(Sc2cccc(Cl)c2C(=O)O)n1`: the result in [1], in experiment [3], in experiment [4], in experiment [5], in experiment [6] and in experiment [7] was inactive. Also, the result in [8], in [9] and in [10] was inactive.
Turning to `COP(=O)(OC)OC(Br)C(Cl)(Cl)Br` (stereo not drawn), the AC50 in [1] is 31.1 µM (active); in experiment [2], 27.7 µM (active); in experiment [3], 30.7 µM (active); in experiment [4] it was 30.3 µM (active); in [5], 30.8 µM (active); in experiment [6], 33.1 µM (active). For the same compound, the AC50 in experiment [7] was 27.9 µM (active); in [8], 32 µM (active); in [10], 31.2 µM (active).
Turning to `CC(=NC#N)N(C)Cc1ccc(Cl)nc1`, the result in [1], in experiment [2], in experiment [3], in [4], in experiment [5] and in experiment [6] was inactive. In addition, the result in experiment [7], in [8], in [9] and in experiment [10] was inactive.
Regarding `CCOP(=S)(OCC)SCCSCC`, the result in experiment [1], in experiment [2], in experiment [3], in experiment [4], in experiment [5] and in experiment [6] was inactive. Further, the result in experiment [7], in [8] and in experiment [10] was inactive.
On to `FC(F)C(F)(F)OCC(Cn1cncn1)c1ccc(Cl)cc1Cl` (stereo not drawn), for which the result in [1], in experiment [5], in experiment [6], in experiment [7], in experiment [8] and in [9] was inactive. The outcome in experiment [10] was inactive. The concentration at half-maximal activity (AC50) in [2] is 29.8 µM (active); in experiment [3] it was 29.7 µM (active); in experiment [4], 26.4 µM (active).
For `S=C1NCCN1`, the result in experiment [1], in [2], in experiment [3], in [4], in experiment [5] and in experiment [6] was inactive. Also, the outcome in experiment [7], in experiment [8] and in [10] was inactive. Further, the AC50 in experiment [9] is 0.397 µM (active).
As to `CN(C)[C@@H]1C(=O)C(C(N)=O)=C(O)[C@@]2(O)C(=O)C3=C(O)c4c(O)cccc4[C@@](C)(O)[C@H]3[C@H](O)[C@@H]12`, the result in experiment [1], in experiment [2], in [3], in experiment [4], in experiment [5] and in experiment [6] was inactive. In addition, the outcome in experiment [7], in [8], in experiment [9] and in experiment [10] was inactive. In addition, the AC50 in experiment [7] is 3.97 µM (active).
On to `CC[C@H](C)[C@H]1O[C@]2(C=C[C@@H]1C)C[C@@H]1C[C@@H](C/C=C(\C)[C@@H](O[C@H]3C[C@H](OC)[C@@H](O[C@H]4C[C@H](OC)[C@@H](NC)[C@H](C)O4)[C@H](C)O3)[C@@H](C)/C=C/C=C3\CO[C@@H]4[C@H](O)C(C)=C[C@@H](C(=O)O1)[C@]34O)O2`, for which the result in [1] and in [10] was inactive. In addition, the half-maximal activity concentration (AC50) in experiment [3] was 8.45 µM (active); in experiment [4], 7.15 µM (active); in [5], 8.8 µM (active); in [6], 9.47 µM (active); in [7], 6.98 µM (active); in experiment [8] it was 10.9 µM (active).
On to `CCCCOC(=O)c1ccccc1C(=O)O`, for which the outcome in experiment [1], in [3], in experiment [4], in experiment [5], in experiment [6] and in experiment [7] was inactive. Also, the result in experiment [8], in experiment [9] and in experiment [10] was inactive.
Regarding `CCCCSP(=O)(SCCCC)SCCCC`, the result in experiment [3], in experiment [4], in experiment [5], in experiment [6], in experiment [7] and in experiment [8] was inactive. For the same compound, the result in experiment [9] and in [10] was inactive.
For the compound `C#CCC1=C(C)C(OC(=O)C2C(C=C(C)C)C2(C)C)CC1=O` (stereo not drawn), the result in experiment [1], in experiment [3], in [5], in experiment [6], in experiment [7] and in [8] was inactive. Moreover, in experiment [10], the outcome was inactive. For the same compound, in experiment [4], the AC50 is 27.1 µM (active).
On to `CC(C1CC1)C(O)(Cn1cncn1)c1ccc(Cl)cc1` (stereo not drawn), for which the result in experiment [1], in experiment [3], in experiment [4], in experiment [5], in experiment [6] and in [7] was inactive. Also, the outcome in [8] and in experiment [10] was inactive.
